Experimental data: PubChem BioAssay (EPA / NIEHS)
Where “and” joins values, the source holds several entries; their conditions need not be identical. Identical values can stand only once. Inconclusive results are not listed. Calls of active or inactive are those of the source. The calls were made as follows, unless noted: active = hit-call score of the fitted dose curve at least 0.9, where 1 is the maximum; inactive = score below 0.9.

Assays:
[1] = target: Myc proto-oncogene protein (Homo sapiens) (UniProt P01106); test: ATG_Myc_CIS: Attagene CIS-FACTORIAL HepG2 Assay for human Myelocytomatosis (Myc) Proto-Oncogene Transcription Factor (AID 2282990); details: HepG2, Attagene cis-reporter transcription factor activity; actives raise or lower the signal
Chain of Myc proto-oncogene protein (Homo sapiens) (P01106 whole entry, looked up): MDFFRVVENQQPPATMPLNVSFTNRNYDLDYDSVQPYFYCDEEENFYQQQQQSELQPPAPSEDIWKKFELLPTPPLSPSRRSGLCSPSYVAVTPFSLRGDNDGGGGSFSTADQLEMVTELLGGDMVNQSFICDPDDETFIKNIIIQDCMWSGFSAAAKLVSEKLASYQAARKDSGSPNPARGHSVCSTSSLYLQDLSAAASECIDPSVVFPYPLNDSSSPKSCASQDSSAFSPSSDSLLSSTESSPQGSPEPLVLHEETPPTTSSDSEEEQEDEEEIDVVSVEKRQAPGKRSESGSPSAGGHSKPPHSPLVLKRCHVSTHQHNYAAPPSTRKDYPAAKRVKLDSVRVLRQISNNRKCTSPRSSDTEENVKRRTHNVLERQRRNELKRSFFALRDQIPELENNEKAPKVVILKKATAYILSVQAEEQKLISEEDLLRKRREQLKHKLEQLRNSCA
Method in brief: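 DMSO-normalised, bidirectionally fitted reporter mRNA signal. HepG2 cells transfected with cis reporter constructs, treated 24 h; transcripts detected by RT-PCR, 6-FAM primer extension and CE.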

[2] = ATG_NF_kB_CIS: Attagene CIS-FACTORIAL HepG2 Assay for human Nuclear Factor Kappa B (NF-kB) (AID 2282991); details: HepG2 Attagene cis-factorial NF-kB reporter mRNA; actives raise or lower the signal
Method in brief: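 Fluorescence of labelled RT-PCR products separated by capillary electrophoresis gives reporter mRNA levels from transfected HepG2 cells exposed 24 h; values are fitted in both directions relative to DMSO.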

[3] = ATG_NRF2_ARE_CIS: Attagene CIS-FACTORIAL HepG2 Assay for human Nuclear Factor Erythroid 2 Related Factor 2 (NFR2) response to Antioxidant Response Elements (ARE) (AID 2282992); details: HepG2 Attagene ARE/NRF2 reporter, transcription factor activity; actives raise or lower the signal
Method in brief: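 Endogenous transcription factor activity read out as reporter transcript levels (RT-PCR plus capillary electrophoresis, fluorescence) in transiently transfected HepG2 cells. Measured at 24 h after dosing; gain or loss of signal fitted versus DMSO.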

[4] = ATG_Oct_MLP_CIS: Attagene CIS-FACTORIAL HepG2 Assay for human Octamer-Binding Transcription Factor (Oct) (AID 2282993); details: HepG2 Attagene cis-factorial Oct reporter, mRNA; actives raise or lower the signal
Method in brief: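 Readout is reporter transcript level from RT-PCR with fluorescent primer extension and capillary electrophoresis, fitted in both directions against DMSO. Transfected HepG2 reporter units report endogenous factor activity after 24 h dosing.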

[5] = target: human Peroxisome Proliferator-activated Receptor delta (PPARd), PPARD (gene 5467) (UniProt Q03181); test: ATG_PPARd_TRANS: Attagene TRANS-FACTORIAL HepG2 Assay for human Peroxisome Proliferator-activated Receptor delta (PPARd) (AID 2283002; active = hit-call score of the fitted dose curve at least 0.9, where 1 is the maximum)
Chain of human Peroxisome Proliferator-activated Receptor delta (PPARd), PPARD (gene 5467) (Q03181 whole entry, looked up, the tested form may be a part): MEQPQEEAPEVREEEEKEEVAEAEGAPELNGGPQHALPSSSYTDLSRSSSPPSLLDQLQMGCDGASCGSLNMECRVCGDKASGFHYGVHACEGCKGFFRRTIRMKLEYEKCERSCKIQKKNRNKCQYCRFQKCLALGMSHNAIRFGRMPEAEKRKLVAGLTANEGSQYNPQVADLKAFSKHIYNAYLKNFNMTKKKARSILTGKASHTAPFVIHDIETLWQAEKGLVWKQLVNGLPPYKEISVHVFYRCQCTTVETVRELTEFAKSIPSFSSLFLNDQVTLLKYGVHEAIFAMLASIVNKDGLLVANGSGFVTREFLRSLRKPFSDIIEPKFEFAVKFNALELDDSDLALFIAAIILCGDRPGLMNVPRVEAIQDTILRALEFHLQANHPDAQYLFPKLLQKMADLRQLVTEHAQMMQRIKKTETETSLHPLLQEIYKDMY
Method in brief: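 Measured quantity: GAL4-UAS reporter transcript induction in HepG2 after 24 h chemical dosing, with NR-Gal4 chimeras supplied by transient transfection. Detection by RT-PCR and capillary electrophoresis; upward fit against DMSO.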

[6] = target: human Retinoic Acid Receptor beta (RARb), RARB (gene 5915) (UniProt P10826); test: ATG_RARb_TRANS: Attagene TRANS-FACTORIAL HepG2 Assay for human Retinoic Acid Receptor beta (AID 2283004; active = hit-call score of the fitted dose curve at least 0.9, where 1 is the maximum)
Chain of human Retinoic Acid Receptor beta (RARb), RARB (gene 5915) (P10826 whole entry, looked up, the tested form may be a part): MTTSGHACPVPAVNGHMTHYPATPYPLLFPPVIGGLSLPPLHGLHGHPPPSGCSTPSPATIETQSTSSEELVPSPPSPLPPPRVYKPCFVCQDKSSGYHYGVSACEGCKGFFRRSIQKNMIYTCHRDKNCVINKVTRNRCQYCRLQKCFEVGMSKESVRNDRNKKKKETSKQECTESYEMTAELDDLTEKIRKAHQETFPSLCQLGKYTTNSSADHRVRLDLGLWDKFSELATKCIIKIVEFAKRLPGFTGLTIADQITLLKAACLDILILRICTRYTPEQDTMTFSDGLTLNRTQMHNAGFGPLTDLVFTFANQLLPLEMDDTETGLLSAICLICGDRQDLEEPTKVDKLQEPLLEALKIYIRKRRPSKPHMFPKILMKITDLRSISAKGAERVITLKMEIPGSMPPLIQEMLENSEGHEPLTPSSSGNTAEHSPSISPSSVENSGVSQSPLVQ
Method in brief: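 HepG2 cells transiently transfected with multiplexed GAL4-UAS reporter units expressing chimeric NR–Gal4 fusions; 24 h compound exposure. Reporter mRNA quantified by RT-PCR, 6-FAM labelling, HpaI digestion and capillary electrophoresis; gain-of-signal fitted against DMSO baseline.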

[7] = target: Retinoic acid receptor alpha (Homo sapiens) (UniProt P10276); test: ATG_RARa_TRANS: Attagene TRANS-FACTORIAL HepG2 Assay for human Retinoic Acid Receptor alpha (RARa) (AID 2283005; active = hit-call score of the fitted dose curve at least 0.9, where 1 is the maximum)
Chain of Retinoic acid receptor alpha (Homo sapiens) (P10276 whole entry, looked up, the tested form may be a part): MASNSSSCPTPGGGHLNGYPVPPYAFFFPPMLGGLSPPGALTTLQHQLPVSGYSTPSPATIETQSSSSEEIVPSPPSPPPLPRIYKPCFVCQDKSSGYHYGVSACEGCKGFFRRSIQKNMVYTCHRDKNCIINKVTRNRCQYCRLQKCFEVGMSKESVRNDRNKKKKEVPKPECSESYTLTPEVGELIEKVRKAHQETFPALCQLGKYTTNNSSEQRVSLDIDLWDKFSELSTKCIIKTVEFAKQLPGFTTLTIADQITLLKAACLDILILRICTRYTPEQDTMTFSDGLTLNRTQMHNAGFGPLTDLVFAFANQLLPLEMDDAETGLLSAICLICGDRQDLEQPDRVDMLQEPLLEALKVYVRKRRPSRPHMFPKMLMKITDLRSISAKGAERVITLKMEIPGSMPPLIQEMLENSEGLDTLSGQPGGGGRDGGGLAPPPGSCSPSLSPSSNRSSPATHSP
Method in brief: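 HepG2 cells transiently transfected with multiple reporter units expressing chimeric RARα-GAL4 fusion, with GAL4-UAS-driven reporters. After 24 h compound exposure, reporter mRNA induction quantified by RT-PCR and capillary electrophoresis with fluorescent labeling; gain-of-signal fitted relative to DMSO control.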

[8] = target: Peroxisome proliferator-activated receptor gamma (Homo sapiens) (UniProt P37231); test: ATG_PPARg_TRANS: Attagene TRANS-FACTORIAL HepG2 Assay for human Peroxisome Proliferator-activated Receptor-gamma (PPARg) (AID 2283007; active = hit-call score of the fitted dose curve at least 0.9, where 1 is the maximum)
Chain of Peroxisome proliferator-activated receptor gamma (Homo sapiens) (P37231 whole entry, looked up): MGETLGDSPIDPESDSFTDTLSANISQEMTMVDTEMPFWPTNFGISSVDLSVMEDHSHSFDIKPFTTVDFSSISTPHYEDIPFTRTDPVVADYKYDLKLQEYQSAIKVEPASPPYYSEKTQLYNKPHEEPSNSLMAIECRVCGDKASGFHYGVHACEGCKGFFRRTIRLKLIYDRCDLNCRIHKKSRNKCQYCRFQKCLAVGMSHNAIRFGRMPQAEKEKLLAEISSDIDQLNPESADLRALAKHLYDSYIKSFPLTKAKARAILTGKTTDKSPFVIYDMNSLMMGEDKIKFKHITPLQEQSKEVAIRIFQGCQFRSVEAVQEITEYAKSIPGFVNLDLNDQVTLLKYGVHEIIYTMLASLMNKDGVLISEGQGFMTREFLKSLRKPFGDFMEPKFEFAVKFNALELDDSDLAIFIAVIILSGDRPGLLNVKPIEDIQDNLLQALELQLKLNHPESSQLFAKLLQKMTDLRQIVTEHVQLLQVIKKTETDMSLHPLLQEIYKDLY
Method in brief: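 Twenty-four hours after chemical dosing of transiently transfected HepG2 cells, isolated RNA was converted to cDNA, reporter sequences amplified and 6-FAM-labelled, then HpaI-digested and analysed by capillary electrophoresis. Signal increase against DMSO was fitted.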

[9] = target: Nuclear receptor subfamily 1 group I member 2 (Homo sapiens) (UniProt O75469); test: ATG_PXR_TRANS: Attagene TRANS-FACTORIAL HepG2 Assay for human Pregnane X Receptor (PXR) (AID 2283008; active = hit-call score of the fitted dose curve at least 0.9, where 1 is the maximum)
Chain of Nuclear receptor subfamily 1 group I member 2 (Homo sapiens) (O75469 whole entry, looked up, the tested form may be a part): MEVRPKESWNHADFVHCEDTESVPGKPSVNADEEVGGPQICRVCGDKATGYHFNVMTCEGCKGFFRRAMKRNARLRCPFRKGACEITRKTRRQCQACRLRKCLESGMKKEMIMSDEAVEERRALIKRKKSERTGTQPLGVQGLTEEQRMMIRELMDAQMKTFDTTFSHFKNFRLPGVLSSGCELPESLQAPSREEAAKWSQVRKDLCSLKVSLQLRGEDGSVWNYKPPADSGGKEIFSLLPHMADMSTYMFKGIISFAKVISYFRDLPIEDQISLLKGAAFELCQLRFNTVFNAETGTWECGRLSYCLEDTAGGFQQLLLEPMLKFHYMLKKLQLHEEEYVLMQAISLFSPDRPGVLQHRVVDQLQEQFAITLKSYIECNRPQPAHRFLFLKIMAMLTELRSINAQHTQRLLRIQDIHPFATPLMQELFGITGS
Method in brief: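 Transactivation by exogenous PXR–GAL4 fusion measured as reporter transcript induction after 24 h compound treatment of transfected human HepG2 cells. Read-out via RT-PCR and capillary electrophoresis of labelled fragments, fitted upward relative to DMSO.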

[10] = target: human RAR-related Orphan Receptor beta (RORb), RORB (gene 6096) (UniProt Q92753); test: ATG_RORb_TRANS: Attagene TRANS-FACTORIAL HepG2 Assay for human RAR-related Orphan Receptor beta (RORb) (AID 2283010; active = hit-call score of the fitted dose curve at least 0.9, where 1 is the maximum)
Chain of human RAR-related Orphan Receptor beta (RORb), RORB (gene 6096) (Q92753 whole entry, looked up, the tested form may be a part): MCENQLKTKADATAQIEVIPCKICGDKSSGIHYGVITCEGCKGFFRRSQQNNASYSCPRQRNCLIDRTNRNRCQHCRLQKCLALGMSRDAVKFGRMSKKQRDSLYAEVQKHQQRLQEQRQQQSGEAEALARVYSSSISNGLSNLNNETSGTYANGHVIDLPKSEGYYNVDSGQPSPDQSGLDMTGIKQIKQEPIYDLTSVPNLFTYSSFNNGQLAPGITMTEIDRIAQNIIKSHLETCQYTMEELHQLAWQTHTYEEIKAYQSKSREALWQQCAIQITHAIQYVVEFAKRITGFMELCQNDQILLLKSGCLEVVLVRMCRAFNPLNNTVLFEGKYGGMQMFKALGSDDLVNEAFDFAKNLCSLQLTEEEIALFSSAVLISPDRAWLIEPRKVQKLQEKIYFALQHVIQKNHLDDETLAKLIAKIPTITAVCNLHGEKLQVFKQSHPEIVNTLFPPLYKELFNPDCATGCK
Method in brief: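 HepG2, transient MRTU transfection (GAL4-UAS reporters, exogenous NR-Gal4 chimeras); 24 h compound exposure; total RNA → RT-PCR → 6-FAM primer extension → HpaI digest → CE fluorescence. Positive direction vs DMSO baseline.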

[11] = target: human RAR-related Orphan Receptor gamma (RORg), RORC (gene 6097) (UniProt P51449); test: ATG_RORg_TRANS: Attagene TRANS-FACTORIAL HepG2 Assay for human RAR-related Orphan Receptor gamma (RORg) (AID 2283011; active = hit-call score of the fitted dose curve at least 0.9, where 1 is the maximum)
Chain of human RAR-related Orphan Receptor gamma (RORg), RORC (gene 6097) (P51449 whole entry, looked up, the tested form may be a part): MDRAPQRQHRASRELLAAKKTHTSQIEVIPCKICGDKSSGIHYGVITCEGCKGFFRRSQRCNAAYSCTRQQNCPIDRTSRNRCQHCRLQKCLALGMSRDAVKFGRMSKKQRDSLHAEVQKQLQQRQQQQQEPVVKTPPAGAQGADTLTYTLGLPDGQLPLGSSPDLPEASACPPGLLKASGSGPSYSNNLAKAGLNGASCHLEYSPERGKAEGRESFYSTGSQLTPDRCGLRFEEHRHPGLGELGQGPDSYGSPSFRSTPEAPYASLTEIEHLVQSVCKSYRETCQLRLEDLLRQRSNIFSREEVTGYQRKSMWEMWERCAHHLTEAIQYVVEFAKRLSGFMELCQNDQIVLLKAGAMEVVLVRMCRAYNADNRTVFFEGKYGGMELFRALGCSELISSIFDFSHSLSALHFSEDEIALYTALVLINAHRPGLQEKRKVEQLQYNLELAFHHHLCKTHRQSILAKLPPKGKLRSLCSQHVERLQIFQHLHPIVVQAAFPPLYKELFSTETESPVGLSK
Method in brief: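 Readout: reporter transcript induction (RT-PCR, fluorescent primer extension, capillary electrophoresis) after 24 h compound exposure of transiently transfected HepG2 cells carrying a RORg-Gal4 chimera and GAL4-UAS reporters; DMSO served as baseline, with increasing signal fitted.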

[12] = target: Cellular tumor antigen p53 (Homo sapiens) (UniProt P04637); test: ATG_p53_CIS: Attagene CIS-FACTORIAL HepG2 Assay for human p53 Transcription Factor (AID 2282994); details: HepG2 p53 cis-element reporter, Attagene mRNA; actives raise or lower the signal
Chain of Cellular tumor antigen p53 (Homo sapiens) (P04637 whole entry, looked up): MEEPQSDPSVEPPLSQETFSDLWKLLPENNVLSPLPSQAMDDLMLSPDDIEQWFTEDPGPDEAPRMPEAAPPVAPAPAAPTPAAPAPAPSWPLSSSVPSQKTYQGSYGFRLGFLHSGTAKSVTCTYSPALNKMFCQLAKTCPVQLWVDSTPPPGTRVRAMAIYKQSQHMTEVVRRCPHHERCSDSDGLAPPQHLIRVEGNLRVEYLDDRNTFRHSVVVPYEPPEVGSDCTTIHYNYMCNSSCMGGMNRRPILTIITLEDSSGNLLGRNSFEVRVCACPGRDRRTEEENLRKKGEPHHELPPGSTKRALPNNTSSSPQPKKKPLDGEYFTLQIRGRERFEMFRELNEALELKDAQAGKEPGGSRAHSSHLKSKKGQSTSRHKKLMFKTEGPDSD
Method in brief: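 Endogenous p53 activity read in transiently transfected HepG2 from a cis-element-driven reporter transcript after 24 h exposure. RNA reverse-transcribed, PCR-amplified, fluorescently labelled and sized by capillary electrophoresis; gain or loss fitted against DMSO baseline.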

[13] = BSK_3C_uPAR: BioMAP Diversity Plus: 3C Assay for Urokinase-type plasminogen activator receptor (uPAR) Biomarker Activity (AID 2282998); details: BioMAP 3C HUVEC, uPAR biomarker ELISA; actives raise or lower the signal
Method in brief: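 Cell-surface uPAR on HUVEC (3C system) read by ELISA at 24 h post-treatment, with DMSO as baseline and fitting in both directions. Parallel cultures stained with SRB to flag overt cytotoxicity.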

[14] = BSK_3C_VCAM1: BioMAP Diversity Plus: 3C Assay for Vascular cell adhesion molecule 1 (VCAM1) Biomarker Activity (AID 2282999); details: BioMAP 3C HUVEC, VCAM1 ELISA, cytokine-stimulated; actives raise or lower the signal
Method in brief: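 Vascular primary endothelium (human umbilical vein) was exposed to chemicals and assayed 24 h later. VCAM-1 levels came from ELISA, with DMSO serving as baseline for bidirectional fitting.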

[15] = BSK_4H_Eotaxin3: BioMAP Diversity Plus: 4H Assay for Eotaxin 3 Biomarker Activity (AID 2283000); details: primary human endothelial cells (HUVEC); actives raise or lower the signal;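 also: CCL26 protein level quantified by ELISA in parallel with SRB cytotoxicity check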
Method in brief: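 HUVEC, 24 h post-dose, ELISA for Eotaxin-3/CCL26. Gain or loss of signal fitted bidirectionally vs DMSO baseline.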

[16] = target: human Peroxisome Proliferator-activated Receptor alpha (PPARa), PPARA (gene 5465) (UniProt Q07869); test: ATG_PPARa_TRANS: Attagene TRANS-FACTORIAL HepG2 Assay for human Peroxisome Proliferator-activated Receptor alpha (PPARa) (AID 2283001; active = hit-call score of the fitted dose curve at least 0.9, where 1 is the maximum)
Chain of human Peroxisome Proliferator-activated Receptor alpha (PPARa), PPARA (gene 5465) (Q07869 whole entry, looked up, the tested form may be a part): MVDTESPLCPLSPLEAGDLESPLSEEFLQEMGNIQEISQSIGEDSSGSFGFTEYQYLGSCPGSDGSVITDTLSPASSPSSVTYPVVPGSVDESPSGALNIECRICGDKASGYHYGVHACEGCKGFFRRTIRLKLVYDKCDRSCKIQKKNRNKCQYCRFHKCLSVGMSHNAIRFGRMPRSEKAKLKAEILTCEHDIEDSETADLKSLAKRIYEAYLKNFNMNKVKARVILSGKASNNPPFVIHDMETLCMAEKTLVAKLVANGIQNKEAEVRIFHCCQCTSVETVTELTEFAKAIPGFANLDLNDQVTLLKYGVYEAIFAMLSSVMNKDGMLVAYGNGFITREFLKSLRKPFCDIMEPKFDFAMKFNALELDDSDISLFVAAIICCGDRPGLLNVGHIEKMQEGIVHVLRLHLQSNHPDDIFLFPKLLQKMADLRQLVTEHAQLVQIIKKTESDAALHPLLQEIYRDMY
Method in brief: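 Exposure: 24 h, transiently transfected HepG2 cells. Endpoint: GAL4-UAS reporter mRNA, RT-PCR with capillary electrophoresis fluorescence. Baseline: DMSO; increases fitted.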

[17] = read-out: Intercellular Adhesion Molecule 1 (ICAM1), ICAM1 (gene 3383); test: BSK_3C_ICAM1: BioMAP Diversity Plus: 3C Assay for Intercellular Adhesion Molecule 1 (ICAM1) Biomarker Activity (AID 2283003); details: primary human endothelial cells (HUVEC); actives raise or lower the signal
Method in brief: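 ELISA read-out of ICAM-1; HUVEC (primary human), 3C system, 24 h post-dosing; bidirectional fit vs DMSO baseline.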

[18] = BSK_3C_Proliferation: Cell Proliferation Assessment in the BioMAP Diversity Plus: 3C Assay (AID 2283006); details: primary human endothelial cells (HUVEC)
Method in brief: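 HUVEC, sub-confluent; 48 h chemical exposure; 10% TCA fix, 0.1% SRB stain, A560 total protein. Gain or loss of signal fitted both directions vs DMSO control.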

Structure (SMILES): C[CH2][Hg][S]c1ccccc1C(=O)O
- outcome [1]: inactive
- outcome [2]: inactive
- AC50 [3]: 0.3 µM (active)
- AC50 [4]: 2.87 µM (active)
- outcome [5]: inactive
- outcome [6]: inactive
- outcome [7]: inactive
- AC50 [8]: 3.71 µM (active)
- outcome [9]: inactive
- outcome [10]: inactive
- outcome [11]: inactive

Structure (SMILES): O=C(Cc1ccccc1)OCCc1ccccc1
- outcome [1]: inactive
- outcome [3]: inactive
- outcome [4]: inactive
- outcome [12]: inactive
- outcome [13]: inactive
- outcome [14]: inactive
- outcome [15]: inactive
- outcome [16]: inactive
- outcome [5]: inactive
- outcome [17]: inactive
- outcome [18]: inactive
- outcome [8]: inactive
- outcome [11]: inactive

Structure (SMILES): CS(=O)(=O)c1ccc(C(=O)C2C(=O)CCCC2=O)c(Cl)c1COCC(F)(F)F
- outcome [1]: inactive
- outcome [2]: inactive
- outcome [3]: inactive
- outcome [4]: inactive
- outcome [16]: inactive
- outcome [9]: inactive
- outcome [11]: inactive

Structure (SMILES): c1cc[c]([Sb]([c]2ccccc2)[c]2ccccc2)cc1
- outcome [1]: inactive
- AC50 [3]: 70.3 µM (active)
- outcome [4]: inactive
- outcome [12]: inactive
- outcome [16]: inactive
- outcome [5]: inactive
- AC50 [8]: 23.5 µM (active)
- AC50 [9]: 8.18 µM (active)

Structure (SMILES): CC1(C)[C@H](C(=O)O[C@H](C#N)c2cccc(Oc3ccccc3)c2)[C@@H]1/C=C(\Cl)C(F)(F)F
- outcome [1]: inactive
- outcome [3]: inactive
- outcome [4]: inactive
- outcome [12]: inactive
- outcome [13]: inactive
- outcome [14]: inactive
- outcome [15]: inactive
- outcome [5]: inactive
- outcome [17]: inactive
- outcome [18]: inactive
- AC50 [8]: 5.86 µM (active) and 4.64 µM (active)
- AC50 [9]: 152 nM (active) and 288 nM (active)
- outcome [11]: inactive
